# The source made the active and inactive calls.
# Assay: growth of efflux-deficient E. coli DRC39 – strain DRC39, OD650, 48 h, E. coli filamentation inducers, primary screen (AID 1179);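 also: screen aims at cell division blockers that make cells filament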
# Settings: E. coli DRC39 delta-acrAB growth, higher = more signal, called active from +8 up or from −8 down
row,SMILES,z-score
1,[N-]=[N+]=Nc1ccccc1C[C@]1(C(=O)NCc2ccccc2)COC(c2ccc(OCCCO)cc2)=N1,0.161 (inactive)
2,C=CCNC(=O)[C@H]1[C@@H]2C(=O)O[C@@H](c3ccccc3)[C@@H](c3ccccc3)N2[C@@H](c2ccc(OCCO)cc2)[C@]12C(=O)Nc1ccc(C#CCNC(N)=O)cc12,-1.22 (inactive)
3,CCOC(=O)C[C@H]1[C@H](OC(=O)c2ccccc2-c2ccccc2)[C@@H](NC(=O)c2ccc3ccccc3n2)c2cc(OCCCO)ccc2N1C(=O)c1ccccc1,-0.916 (inactive)
4,C[C@@H]1ON(c2ccc(I)cc2)[C@H](c2ccc(OC(=O)OC(C)(C)C)cc2)[C@H]1C(=O)N1C(=O)OC[C@H]1Cc1ccccc1,1.2 (inactive)
5,CN1C(=O)[C@@H]2[C@@H](CC(COc3ccccc3)=C([C@H](O)CCc3ccccc3)[C@@H]2CO)C1=O,1.17 (inactive)
6,NC(=O)N1C(=O)C2C(C1=O)C1C=C(CCCO)C2C(C2CC2)N1Cc1cccc(OC(F)(F)F)c1 (stereo not given),-0.508 (inactive)
7,O=C(N1CCOCC1)[C@@]1(CCS(=O)(=O)c2ccccc2)N=C(c2ccc(OCCCO)cc2)O[C@H]1c1ccccc1,0.0231 (inactive)
8,C=C(COC)C(=O)CC[C@H](OC(C)=O)c1ccc(OCCO)cc1,0.53 (inactive)
9,COc1ccc(C(O)C2C=CC3C(=O)N(c4ccccc4)C(=O)C3N2Nc2ccccc2)cc1 (stereo not given),-0.43 (inactive)
10,O=C1C2C=CC(C(O)C=Cc3ccc([N+](=O)[O-])cc3)N(Nc3ccccc3)C2C(=O)N1c1ccccc1 (stereo not given),0.242 (inactive)
